Screens: PubChem, National Center for Advancing Translational Sciences (NCATS)
MCF10A rereplic = induces DNA re-replication in MCF 10a normal breast cells | MCF 10A DNA re-replication, Hoechst nuclear intensity, 48 h | Potency, µM (doses to about 46.1 µM), hits mostly activators | 350,000 compounds, 2.9% hits | AID 624296; further: nearly all actives have a fitted effect of over 50% in size
SW480 rereplic = induces DNA re-replication in SW480 colon adenocarcinoma cells; AID 624297; 340,000 compounds, 1.8% hits; SW480 DNA re-replication, Hoechst DNA content imaging, 48 h; Potency, µM (doses to about 46.1 µM), most hits filed as activators; further: nearly all actives have a fitted effect of over 55% in size
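Image-based DNA-content assay: after two days of treatment, nuclei were labelled with the DNA dye Hoechst and imaged, and hits were compounds raising the count of nuclei showing high fluorescence intensity.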
ELG1 repair inh = blocks ELG1-dependent DNA repair in HEK293T cells; 330,000 compounds, 2.3% hits; HEK293T ELG1-luciferase reporter, luminescence, 16 h; DNA damage induced by 5-fluorouridine; Potency, µM (top dose mostly 46.1 µM), usual class: inhibitors; further: nearly all actives have a fitted effect of over 55% in size
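DMSO vehicle served as the neutral condition. Each well held 2,000 cells given 5-fluorouridine plus compound; after 16 hr at 37 °C/5% CO2, ONE-Glo was added and luciferase measured 30 min later.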
RORgamma inh = blocks mouse ROR gamma transcriptional activity. P51450. Drosophila S2 Gal4-RORgamma UAS-luciferase reporter, 20 h. Potency, µM (series often up to 53.6 µM), usual class: inhibitors. 310,000 compounds, 5.4% hits; further: nearly all actives have a fitted effect of over 60% in size
Target sequence (P51450 whole entry, looked up, the tested form may be a part): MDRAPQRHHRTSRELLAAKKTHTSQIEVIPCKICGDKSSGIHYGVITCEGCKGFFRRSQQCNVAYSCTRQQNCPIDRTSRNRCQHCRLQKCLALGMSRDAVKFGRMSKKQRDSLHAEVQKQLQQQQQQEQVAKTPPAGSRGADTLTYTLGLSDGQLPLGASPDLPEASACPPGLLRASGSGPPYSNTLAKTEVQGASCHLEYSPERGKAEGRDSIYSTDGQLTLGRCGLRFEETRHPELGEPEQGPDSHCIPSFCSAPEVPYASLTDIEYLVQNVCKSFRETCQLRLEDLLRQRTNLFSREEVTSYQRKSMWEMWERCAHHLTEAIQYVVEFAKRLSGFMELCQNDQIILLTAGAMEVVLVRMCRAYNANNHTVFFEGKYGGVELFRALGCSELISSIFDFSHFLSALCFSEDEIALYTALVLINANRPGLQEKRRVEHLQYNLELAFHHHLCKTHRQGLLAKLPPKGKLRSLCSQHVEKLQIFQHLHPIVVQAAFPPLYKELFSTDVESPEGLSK
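Stably transfected Drosophila Schneider cells are the test system, with ROR gamma fused to Gal4 and luciferase under UAS control; luminescence is read after 20 hr of 700 uM copper sulfate induction at ambient temperature.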
Gal4-VP16 FLuc = inhibits Gal4-VP16 luciferase reporter, ROR gamma counter-screen | Potency, µM (titrated, usually from 53.6 µM), hits mostly inhibitors | 310,000 compounds, 3.5% hits | Drosophila S2 Gal4-VP16 UAS-luciferase, luminescence, 20 h | AID 2546;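 further: Gal4-VP16 expression switched on by copper sulfate through the metallothionein promoter; nearly all actives have a fitted effect of over 50% in size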
Each line names hits and unclear results; the compound was inactive in the other large screens. Most compounds without a hit are left out; they make up all but 10% or so of the library. The call rests on the fitted dose curve; in most records, active means well fitted curve in the direction sought with a large enough effect; inconclusive means small, poorly fitted or top-dose-only effect, or another doubt; inactive means no such curve, though single readings can be large; an effect the other way counts as inactive or inconclusive.

COc1ccccc1C(=O)COC(=O)c1cc(S(=O)(=O)N2CCCCC2)ccc1N1CCOCC1	SW480 rereplic inconclusive, ELG1 repair inh inconclusive (no result: RORgamma inh, Gal4-VP16 FLuc)
O=C(N/N=C/c1ccccc1F)c1cc2c(ccc3ccccc32)o1	RORgamma inh inconclusive, Gal4-VP16 FLuc inconclusive
Cc1cccc(/C=C2\Sc3ccc(C(=O)N4CCC(C(N)=O)CC4)cc3N(C)C2=O)c1	none
c1ccc(-c2cn(-c3ccccc3)c3[n+]2CCS3)cc1	ELG1 repair inh 4.6µM
COC(=O)c1cc(NC(=O)COC(=O)CCc2nc3ccccc3c(=O)[nH]2)cc(C(=O)OC)c1	none (no result: RORgamma inh, Gal4-VP16 FLuc)
Cc1cccc(C(=O)NC(=S)N2CCN(C(=S)NC(=O)c3cccc(C)c3)CC2)c1	ELG1 repair inh inconclusive, RORgamma inh 0.794µM, Gal4-VP16 FLuc 0.794µM
CCOC(=O)c1sc2nc(C)[nH]c(=S)c2c1C	RORgamma inh 0.562µM, Gal4-VP16 FLuc 0.794µM
CCCCCOc1ccc(C(=O)CCC(=O)Nc2ccc(NC(C)=O)cc2)cc1	none
COc1cc(OC)cc(C(=O)NC2CCN(CC(=O)Nc3cccc4ccccc34)CC2)c1	ELG1 repair inh 12µM
O=C(Nc1ccc(NC(=S)NC(=O)c2cccs2)cc1)c1ccccc1	SW480 rereplic inconclusive, ELG1 repair inh inconclusive, RORgamma inh 7.9µM, Gal4-VP16 FLuc 16µM
Cc1ccc(SC(CC(=O)c2ccc(C)cc2)C(=O)O)cc1 (stereo unspecified)	MCF10A rereplic inconclusive, SW480 rereplic inconclusive, RORgamma inh inconclusive, Gal4-VP16 FLuc inconclusive
CCC1(c2ccc(F)cc2)NC(=O)N(CC(=O)Nc2ccc(S(N)(=O)=O)cc2)C1=O (stereo unspecified)	none
O=C(NC(NCc1ccccn1)(C(F)(F)F)C(F)(F)F)c1ccco1	SW480 rereplic inconclusive, RORgamma inh 10µM
CCCC1CCc2c(sc(NC(=O)OCC)c2C#N)C1 (stereo unspecified)	MCF10A rereplic inconclusive, SW480 rereplic 10µM, ELG1 repair inh inconclusive
CC1CCC(NS(=O)(=O)c2ccc(Cl)s2)CC1 (stereo unspecified)	MCF10A rereplic inconclusive (no result: RORgamma inh, Gal4-VP16 FLuc)
COC(=O)COc1ccc2occ(C(C)=O)c2c1	MCF10A rereplic 8.2µM, SW480 rereplic 16µM, Gal4-VP16 FLuc inconclusive
CCCn1c(CC)nc([N+](=O)[O-])c1S(=O)(=O)c1ccccc1	MCF10A rereplic 3.66µM, SW480 rereplic inconclusive, ELG1 repair inh inconclusive, RORgamma inh 7.94µM, Gal4-VP16 FLuc 17.8µM
O=C(N/N=C/c1cccc([N+](=O)[O-])c1)c1cc(-c2ccccc2)nc2ccccc12	none
O=C(N/N=C/c1ccco1)c1cc(-c2cccc(Br)c2)nc2ccccc12	MCF10A rereplic inconclusive, ELG1 repair inh inconclusive, RORgamma inh 3.16µM, Gal4-VP16 FLuc 5.62µM
CSCC[C@H](NC(=O)[C@H](CC(C)C)NC(=O)[C@H](CO)NC(=O)[C@H](CCC(=O)O)NC(=O)[C@H](CC(C)C)NC(=O)[C@H](Cc1ccc(O)cc1)NC(=O)[C@H](CCCCN)NC(=O)[C@H](CCCCN)NC(=O)[C@H](C)NC(=O)[C@H](CO)NC(=O)[C@H](CC(C)C)NC(=O)[C@H](CCC(N)=O)NC(=O)CNC(=O)[C@H](CC(C)C)NC(=O)[C@H](CC(C)C)NC(=O)[C@H](CCCCN)NC(=O)[C@H](CO)NC(=O)[C@H](Cc1ccccc1)NC(=O)[C@H](CC(=O)O)NC(=O)[C@H](CO)NC(=O)[C@@H](NC(=O)[C@H](Cc1ccccc1)NC(=O)[C@@H](NC(=O)CNC(=O)[C@H](CC(=O)O)NC(=O)[C@H](C)NC(=O)[C@@H](N)Cc1cnc[nH]1)C(C)C)[C@@H](C)O)C(N)=O	none (no result: MCF10A rereplic, SW480 rereplic, ELG1 repair inh)
COc1ccc(Oc2ccc3c(C(F)(F)F)cc(C(F)(F)F)nc3n2)cc1	none
O=C1c2ccccc2C(=O)c2c1cccc2-n1nnc2ccccc21	none
C[C@H](NC(=O)c1ccc2c(c1)OCO2)c1nnc2ccccn12	ELG1 repair inh inconclusive
Cc1ccc(-c2csc(NC(=S)NC(=O)c3ccco3)n2)cc1	RORgamma inh 5.62µM, Gal4-VP16 FLuc inconclusive
CCCCC1=CC2=C(c3ccco3)C(=O)C(C)(OC(=O)c3ccc(OC)cc3)C(=O)C2=CO1 (stereo unspecified)	none (no result: MCF10A rereplic, SW480 rereplic, ELG1 repair inh)
Cc1ccc(/C(N)=N/OC(=O)CCc2ccccc2)cc1	MCF10A rereplic 7.3µM, ELG1 repair inh inconclusive
CCNC(=S)N/N=C/c1ccc(F)cc1	RORgamma inh 2.2µM, Gal4-VP16 FLuc 7.9µM (no result: MCF10A rereplic, SW480 rereplic)
COc1ccc(-c2nnn(-c3ccc(Cl)cc3Cl)c2N)cc1	none
CCCc1cc(C(=O)N2CCCC(C(=O)c3cc(C)c(OC)c(C)c3)C2)n(C)n1 (stereo unspecified)	MCF10A rereplic inconclusive, ELG1 repair inh 8.2µM
S=C(NCC1CCCO1)Nc1cccc(Cl)c1 (stereo unspecified)	RORgamma inh 16µM, Gal4-VP16 FLuc 20µM
C=CCn1c2ccccc2c(=O)c2cc(C#Cc3ccccn3)ccc21	MCF10A rereplic inconclusive, ELG1 repair inh inconclusive (no result: RORgamma inh, Gal4-VP16 FLuc)
CN(C)c1ccc(C(=S)NC2CCCCC2)cc1	ELG1 repair inh inconclusive, RORgamma inh 8.9µM
O=C1NCC(O)=C1C=NC12CC3CC(CC(C3)C1)C2	MCF10A rereplic 15µM, SW480 rereplic inconclusive, ELG1 repair inh inconclusive
O=C(c1cc(-c2cccc(O)c2)on1)N1CCCCC1	ELG1 repair inh inconclusive, RORgamma inh 0.71µM
O=C1OCCN1C(=O)[C@H]1[C@H](c2ccc([N+](=O)[O-])cc2)C(c2ccc(F)cc2)=NN1c1ccccc1	ELG1 repair inh inconclusive
O=C(Nc1cccc(Cl)c1)c1cccc(Oc2ccc([N+](=O)[O-])cc2Cl)c1	MCF10A rereplic inconclusive, SW480 rereplic 4.1µM, ELG1 repair inh inconclusive, RORgamma inh inconclusive
Cc1nc2cc(-c3ccccc3)sc2c(=O)n1N	ELG1 repair inh inconclusive, RORgamma inh 0.708µM, Gal4-VP16 FLuc 1.58µM
Cc1ccc2nc(/C(C#N)=C/c3ccc(O)c(O)c3)[nH]c2c1	MCF10A rereplic inconclusive, SW480 rereplic 23µM, ELG1 repair inh inconclusive (no result: RORgamma inh, Gal4-VP16 FLuc)
C/C(=N\NC(=O)Cc1ccccc1)c1cccs1	MCF10A rereplic 18µM, ELG1 repair inh inconclusive
COc1ccc(Cl)cc1C(=O)NNC(=S)NC(=O)c1cc(-c2ccccc2)nc2ccccc12	SW480 rereplic inconclusive, Gal4-VP16 FLuc inconclusive
CC1(C)CC(=O)C(C2=NC3(CCCCC3)Cc3ccccc32)=C(O)C1	none
CCCCN(C)C(=O)c1ccc(S(=O)(=O)N2CCOCC2)cc1	none
COc1ccc(/C=N\NC(=O)C2CCCC2)cc1Br	none
Clc1ccc2c(c1)Nc1ccccc1CC2	none (no result: ELG1 repair inh, RORgamma inh, Gal4-VP16 FLuc)
Nc1nc(CN2CCN(Cc3ccccc3)CC2)nc(N2CCCc3ccccc32)n1	RORgamma inh 10µM
CC(C)(C)CNC(=O)c1cccc2c1C(=O)c1ccc(N3CCCC3)cc1S2(=O)=O	ELG1 repair inh 16µM (no result: RORgamma inh, Gal4-VP16 FLuc)
Cn1c(=O)[nH]c(=O)c2c1nc(N1CCCCC1)n2C/C=N/NC(=O)c1cc(Br)ccc1O	RORgamma inh 13µM, Gal4-VP16 FLuc inconclusive
Cc1cccc(N2CCN(C(=O)C3CCC(CNS(=O)(=O)c4cccs4)CC3)CC2)c1C (stereo unspecified)	MCF10A rereplic inconclusive, SW480 rereplic inconclusive, ELG1 repair inh 9.2µM, RORgamma inh inconclusive, Gal4-VP16 FLuc 11µM
COc1ccc(S(=O)(=O)Cc2ccccc2)cc1N	MCF10A rereplic inconclusive, SW480 rereplic 6.5µM, RORgamma inh inconclusive
Cn1c(-c2ccccc2)cnc1SCC(=O)N1CCCCC1	ELG1 repair inh inconclusive, RORgamma inh 5µM, Gal4-VP16 FLuc 8.9µM
Cc1ccc(S(=O)(=O)N2CCN(C(=O)c3ccc(OCc4c(C)noc4C)cc3)CC2)cc1	ELG1 repair inh inconclusive
